From PubChem BioAssay AID463173 (ICCB-Longwood Screening Facility, Harvard Medical School, 2010)
Screen size: about 52,000 compounds; about 1,700 (3.3%) were called active. Only a selection was taken, and actives are over-represented in it overall. Values without a mark were called inactive. No stated cut-off is given here; in the data, active means survival mostly below about 52% (no sharp cut-off); inactive means mostly above about 56%.

Tested on: Wild type
Test: growth inhibition of S. aureus wild type versus tarO mutant, primary screen, teichoic acid synthesis inhibitors, RN4220, OD600 (AID 463173)
Conditions: S. aureus RN4220 wild type/DeltatarO growth, OD600, 18 h, hits give low values, screened at 18.75 µg/mL (by protocol)

| SMILES | survival |
| --- | --- |
| Cn1nnnc1SCCNCc1ccc(OCc2ccc(Cl)cc2)cc1 | 68% |
| CC(=O)c1ccc(C(=O)N(Cc2cccnc2)c2nc3c(C)c(C)ccc3s2)cc1 | -3% (active) |
| CCOC(=O)C(CC)n1nc(C)n2c(cc3occc32)c1=O (stereo not given) | 120% |
| Cc1ccc(NC(=O)c2cc(S(=O)(=O)N3CCC4(CC3)OCCO4)ccc2F)cc1Cl | 87% |
| CCc1ccc(C(=O)c2cn(CC(=O)Nc3cc(OC)ccc3OC)c3nc(C)ccc3c2=O)cc1 | 124% |
| CC1=C(C(=O)OC2CCCC2)C(c2c(F)cccc2Cl)CC(=O)N1 (stereo not given) | 87% |
| COc1cccc(C2C(C(=O)Nc3ccccc3)=C(C)Nc3nc(-c4ccccc4)nn32)c1 (stereo not given) | 76% |
| Cc1cc(C)nc(N2CCC(C(=O)Nc3nnc(C(C)C)s3)CC2)n1 | 107% |
| COc1ccc(C(CC(=O)Nc2ccc(C)c(C)c2)N2Cc3ccccc3C2=O)cc1OC (stereo not given) | 66% |
| CC(C)COc1ccc(Nc2ncnc3ccc(Br)cc23)cc1 | 79% |
| CCN(CC)C(=O)CSc1nsc(SCC(=O)N(CC)CC)c1C#N | 102% |
| O=C(/C=C/c1ccccc1)NC1CCSC1=O (stereo not given) | 108% |
| CCSc1nsc(NC(=O)Nc2cccc(F)c2)n1 | 0% (active) |
| CCc1ccc(-c2nc(CSCC(=O)NCc3ccc(C)cc3)c(C)o2)cc1 | 0% (active) |
| O=C(Nc1ccccc1C(=O)OCc1cc(=O)n2c3c(sc2n1)CCCC3)c1ccc(Cl)cc1 | -3% (active) |
| CCc1ccc(NC(=O)CN2C(=O)c3ccccc3Sc3ccc(C(=O)N4CCCC4)cc32)cc1 | 82% |
| CCOC(=O)c1c(Nc2cc(C)cc(C)c2)nnc(-c2ccccc2)c1-c1ccccc1 | 38% |
| COc1ccc(C2CC(=O)c3cc(-c4nc(-c5ccc(Cl)cc5)c(C)s4)c(=O)[nH]c3C2)cc1 (stereo not given) | 71% |
| COc1ccc2c(c1)c1c(c(=O)n(Cc3ccccc3)c(=O)n1Cc1ccccc1)n2C | -3% (active) |
| CC(C)Oc1ccccc1-c1nc(SCC(=O)c2ccc(F)cc2)n[nH]1 | -5% (active) |
| Cc1nc2nc(SCC(=O)NCCc3ccccc3)nn2c(C)c1Cc1c(F)cccc1Cl | 65% |
| COCCCNC(=O)c1c(C)nn(-c2ccc(F)cc2)c1-n1cccc1 | 77% |
| CN(C)S(=O)(=O)c1ccc2c(c1)N(CC(=O)Nc1ccc(OC(F)(F)F)cc1)C(=O)CS2 | 71% |

| SMILES | survival |
| --- | --- |
| CCCCN(CC)CCNc1ncnc2onc(-c3ccc(Cl)cc3)c12 | 82% |
| COc1ccc(C(=O)Nc2ccccc2-c2nc(-c3ccc(OC)cc3)no2)cc1 | 89% |
| CCOC(=O)c1c(C)[nH]c(CCC(=O)Nc2ccc(C)c(F)c2)c1C | 70% |
| Nc1cc(=O)[nH]c2n[nH]c(=S)n12 | 111% |
| O=C(NCCS(=O)(=O)N1CCN(c2ccc(F)cc2)CC1)c1cccc(C(F)(F)F)c1 | 72% |
| CCOC(=O)c1ccc(NC(=O)CC2Nc3ccccc3NC2=O)cc1 (stereo not given) | 62% |
| CCCNC(=O)c1cnc2c(-c3ccc(OCC)c(OCC)c3)c(C)nn2c1-c1ccccc1 | 76% |
| CCC1CN(C(=O)N2CCC(C(=O)NCc3cccc(OC)c3OC)CC2)c2cc(C)ccc2O1 (stereo not given) | 106% |
| Cc1[nH]c2ccccc2c1C1(O)C(=O)N(Cc2ccccc2)c2ccc(Br)cc21 (stereo not given) | 14% (active) |
| O=C(NCc1ccccc1Cl)c1ccc(CSCc2cccc(F)c2)o1 | -1% (active) |
| Cc1ccccc1OCCn1c(CCNC(=O)C(C)(C)C)nc2ccccc21 | 75% |
| COC(=O)c1cc(S(=O)(=O)N2CCN(c3ccc(C)cc3C)CC2)cn1C | 65% |
| CCCOc1ccccc1C1C(C(=O)Nc2ccccc2)=C(C)Nc2nnnn21 (stereo not given) | 134% |
| COC(=O)c1ccc(NS(=O)(=O)c2c(C)nc3sccn3c2=O)cc1 | 85% |
| CCSc1nc2c(c(=O)[nH]c(=O)n2C)n1CC(O)COc1ccc(Cl)cc1 (stereo not given) | 161% |
| Cc1ccc(-n2ncc3c(N(C)Cc4ccccc4)ncnc32)cc1 | 85% |
| COC(=O)c1cc(-c2ccc(C)cc2)c2c(=O)n(C)c(=O)n(C)c2n1 | 105% |
| CCOC(=O)C1NC(=O)CC1c1ccccc1 (stereo not given) | 99% |
| COCCn1ccc2c(OCC(=O)Nc3cccc(OC)c3)cccc2c1=O | 90% |
| Brc1ccc(-n2nc(-c3ccccc3)c3cnc4cc5c(cc4c32)OCO5)cc1 | 112% |
| Cc1cccc(OC(=O)c2cc(-c3ccc4c(c3)OCCO4)on2)c1 | -7% (active) |
| O=C(CSc1nc(-c2ccccc2)no1)N1CCN(c2ccc(F)cc2)CC1 | 91% |
